Assay results reported in PubChem BioAssay AID651871 (Sanford-Burnham Center for Chemical Genomics, 2012).

Tested on: HL-1
Assay: protection of cardiomyocytes from stress damage, SAR follow-up, cell-based, panel, H9c2 and HL-1, ATP luminescence, set 2 (AID 651871);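 also: cells exposed to stressor for 2 h before ATP readout; reference of the scale not given here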
Conditions: H9c2/HL-1 cardiomyocytes, 2-deoxyglucose stress, with 2-deoxyglucose
[1] = run 9, at 79 µM (top of the series)

## CCOC(=O)c1cccc(NC(=O)CNC(=O)c2cc(-c3cc(OC)c(OC)c(OC)c3)nc3ccccc23)c1
[1]
  activity (protection/inhibition): 91.8%

## COc1ccc2nc(-c3cc(OC)c(OC)c(OC)c3)cc(C(=O)NCC(=O)Nc3ccc(C(C)=O)cc3)c2c1
[1]
  activity (protection/inhibition): 90%

## COc1ccc2c(c1OC)C(=O)N1c3ccccc3C(=O)N(Cc3cccc(Cl)c3Cl)C21 (stereo not given)
Run 9, at 19.8 µM (top of the series)
  activity (protection/inhibition): 50.7%
Run 9, at 39.5 µM (top of the series)
  activity (protection/inhibition): 55.4%
[1]
  activity (protection/inhibition): -7.08%
